The record followed here is ChEMBL document CHEMBL2218924, “A broad activity screen in support of a chemogenomic map for kinase signalling research and drug discovery” (Biochem J, 2013).

The target of test [1] is Myosin light chain kinase, smooth muscle (Homo sapiens) (UniProt Q15746). The settings on record: at 10 µM.
Test [2] addresses Mitogen-activated protein kinase kinase kinase 9 (Homo sapiens) (UniProt P80192). The settings on record: at 1 µM.
Test [3] has the same target. The settings on record: at 10 µM.
For test [4], the target named is Serine/threonine-protein kinase MRCK beta (Homo sapiens) (UniProt Q9Y5S2). The settings on record: at 1 µM.
The target is the same in test [5]. To be noted: at 10 µM.
In test [6] the target is Ribosomal protein S6 kinase alpha-4 (Homo sapiens) (UniProt O75676). The settings on record: at 1 µM.
Sequence of Ribosomal protein S6 kinase alpha-4 (Homo sapiens) (O75676 whole entry, looked up): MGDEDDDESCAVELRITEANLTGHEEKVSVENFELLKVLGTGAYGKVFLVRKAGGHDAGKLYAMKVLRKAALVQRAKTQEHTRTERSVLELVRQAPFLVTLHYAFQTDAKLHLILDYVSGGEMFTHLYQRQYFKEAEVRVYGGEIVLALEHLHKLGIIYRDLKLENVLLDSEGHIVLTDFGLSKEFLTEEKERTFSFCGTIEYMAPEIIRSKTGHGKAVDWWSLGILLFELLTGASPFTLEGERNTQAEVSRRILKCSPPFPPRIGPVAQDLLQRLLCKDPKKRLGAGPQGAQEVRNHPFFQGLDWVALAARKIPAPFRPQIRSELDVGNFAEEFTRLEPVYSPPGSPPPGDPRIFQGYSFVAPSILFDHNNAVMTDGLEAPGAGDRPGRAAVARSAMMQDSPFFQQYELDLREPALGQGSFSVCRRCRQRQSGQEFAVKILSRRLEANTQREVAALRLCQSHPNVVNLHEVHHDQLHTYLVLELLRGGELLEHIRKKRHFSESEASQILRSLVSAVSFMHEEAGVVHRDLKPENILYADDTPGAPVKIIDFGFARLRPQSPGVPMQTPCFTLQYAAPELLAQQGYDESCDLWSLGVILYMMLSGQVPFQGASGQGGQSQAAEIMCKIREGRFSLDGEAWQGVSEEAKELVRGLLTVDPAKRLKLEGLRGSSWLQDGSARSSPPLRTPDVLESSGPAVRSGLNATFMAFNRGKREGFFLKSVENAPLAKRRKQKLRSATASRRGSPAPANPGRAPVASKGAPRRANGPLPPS
Test [7] shares this target. The settings on record: at 10 µM.
In test [8] the target is SRSF protein kinase 3 (Homo sapiens) (UniProt Q9UPE1). To be noted: at 1 µM.
Sequence of SRSF protein kinase 3 (Homo sapiens) (Q9UPE1 whole entry): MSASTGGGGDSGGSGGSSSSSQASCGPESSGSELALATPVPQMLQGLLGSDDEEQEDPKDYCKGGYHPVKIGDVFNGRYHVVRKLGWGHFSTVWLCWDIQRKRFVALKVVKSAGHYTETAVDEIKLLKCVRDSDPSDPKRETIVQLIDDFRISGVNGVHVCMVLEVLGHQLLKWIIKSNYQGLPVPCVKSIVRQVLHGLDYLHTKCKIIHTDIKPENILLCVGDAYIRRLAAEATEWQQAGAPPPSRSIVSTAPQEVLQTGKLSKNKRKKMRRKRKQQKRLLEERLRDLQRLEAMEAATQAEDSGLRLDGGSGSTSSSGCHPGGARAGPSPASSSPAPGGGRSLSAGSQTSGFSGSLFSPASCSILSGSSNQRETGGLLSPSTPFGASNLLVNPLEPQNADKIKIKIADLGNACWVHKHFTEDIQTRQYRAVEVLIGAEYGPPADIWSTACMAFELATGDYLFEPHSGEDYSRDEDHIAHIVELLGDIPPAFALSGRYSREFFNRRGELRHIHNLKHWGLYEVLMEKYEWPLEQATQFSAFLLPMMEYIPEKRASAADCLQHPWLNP
For test [9] the target is unchanged. To be noted: at 10 µM.
Test [10] addresses T1, Serine/threonine-protein kinase 4 (Homo sapiens) (UniProt Q13043).
T1 sequence (whole entry): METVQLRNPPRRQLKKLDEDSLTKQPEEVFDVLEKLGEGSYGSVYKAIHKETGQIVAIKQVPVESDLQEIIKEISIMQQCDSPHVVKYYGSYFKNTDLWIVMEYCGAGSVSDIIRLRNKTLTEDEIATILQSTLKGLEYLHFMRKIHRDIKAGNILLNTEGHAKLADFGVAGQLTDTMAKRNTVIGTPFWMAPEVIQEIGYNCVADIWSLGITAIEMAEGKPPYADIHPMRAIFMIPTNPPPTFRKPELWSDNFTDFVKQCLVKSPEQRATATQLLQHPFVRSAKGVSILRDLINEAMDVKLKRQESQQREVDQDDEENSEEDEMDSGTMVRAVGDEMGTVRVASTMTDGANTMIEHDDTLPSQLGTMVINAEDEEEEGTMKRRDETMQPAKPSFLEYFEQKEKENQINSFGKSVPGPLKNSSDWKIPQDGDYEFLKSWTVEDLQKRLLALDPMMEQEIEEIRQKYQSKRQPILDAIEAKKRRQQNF
To be noted: at 1 µM.

Test [11] deals with T1, Serine/threonine-protein kinase 4 (Homo sapiens). The settings on record: at 10 µM.
Test [12] deals with Serine/threonine-protein kinase 24 (Homo sapiens) (UniProt Q9Y6E0). The settings on record: at 1 µM.
Sequence of Serine/threonine-protein kinase 24 (Homo sapiens) (Q9Y6E0 whole entry, looked up): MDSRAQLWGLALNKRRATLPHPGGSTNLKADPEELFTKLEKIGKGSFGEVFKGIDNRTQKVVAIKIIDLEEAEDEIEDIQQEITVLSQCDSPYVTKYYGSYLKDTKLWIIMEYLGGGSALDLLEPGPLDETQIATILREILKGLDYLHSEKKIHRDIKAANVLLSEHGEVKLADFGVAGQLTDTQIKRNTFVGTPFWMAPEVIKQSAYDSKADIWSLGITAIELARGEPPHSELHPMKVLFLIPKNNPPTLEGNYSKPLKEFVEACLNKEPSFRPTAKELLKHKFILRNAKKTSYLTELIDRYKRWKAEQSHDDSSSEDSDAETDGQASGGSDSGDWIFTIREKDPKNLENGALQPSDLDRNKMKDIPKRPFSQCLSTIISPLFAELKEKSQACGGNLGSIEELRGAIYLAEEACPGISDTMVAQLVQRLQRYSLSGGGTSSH
Test [13] shares this target. To be noted: at 10 µM.
For test [14], the target named is Serine/threonine-protein kinase MRCK alpha (Homo sapiens) (UniProt Q5VT25). The settings on record: at 1 µM.
Sequence of Serine/threonine-protein kinase MRCK alpha (Homo sapiens) (Q5VT25 whole entry): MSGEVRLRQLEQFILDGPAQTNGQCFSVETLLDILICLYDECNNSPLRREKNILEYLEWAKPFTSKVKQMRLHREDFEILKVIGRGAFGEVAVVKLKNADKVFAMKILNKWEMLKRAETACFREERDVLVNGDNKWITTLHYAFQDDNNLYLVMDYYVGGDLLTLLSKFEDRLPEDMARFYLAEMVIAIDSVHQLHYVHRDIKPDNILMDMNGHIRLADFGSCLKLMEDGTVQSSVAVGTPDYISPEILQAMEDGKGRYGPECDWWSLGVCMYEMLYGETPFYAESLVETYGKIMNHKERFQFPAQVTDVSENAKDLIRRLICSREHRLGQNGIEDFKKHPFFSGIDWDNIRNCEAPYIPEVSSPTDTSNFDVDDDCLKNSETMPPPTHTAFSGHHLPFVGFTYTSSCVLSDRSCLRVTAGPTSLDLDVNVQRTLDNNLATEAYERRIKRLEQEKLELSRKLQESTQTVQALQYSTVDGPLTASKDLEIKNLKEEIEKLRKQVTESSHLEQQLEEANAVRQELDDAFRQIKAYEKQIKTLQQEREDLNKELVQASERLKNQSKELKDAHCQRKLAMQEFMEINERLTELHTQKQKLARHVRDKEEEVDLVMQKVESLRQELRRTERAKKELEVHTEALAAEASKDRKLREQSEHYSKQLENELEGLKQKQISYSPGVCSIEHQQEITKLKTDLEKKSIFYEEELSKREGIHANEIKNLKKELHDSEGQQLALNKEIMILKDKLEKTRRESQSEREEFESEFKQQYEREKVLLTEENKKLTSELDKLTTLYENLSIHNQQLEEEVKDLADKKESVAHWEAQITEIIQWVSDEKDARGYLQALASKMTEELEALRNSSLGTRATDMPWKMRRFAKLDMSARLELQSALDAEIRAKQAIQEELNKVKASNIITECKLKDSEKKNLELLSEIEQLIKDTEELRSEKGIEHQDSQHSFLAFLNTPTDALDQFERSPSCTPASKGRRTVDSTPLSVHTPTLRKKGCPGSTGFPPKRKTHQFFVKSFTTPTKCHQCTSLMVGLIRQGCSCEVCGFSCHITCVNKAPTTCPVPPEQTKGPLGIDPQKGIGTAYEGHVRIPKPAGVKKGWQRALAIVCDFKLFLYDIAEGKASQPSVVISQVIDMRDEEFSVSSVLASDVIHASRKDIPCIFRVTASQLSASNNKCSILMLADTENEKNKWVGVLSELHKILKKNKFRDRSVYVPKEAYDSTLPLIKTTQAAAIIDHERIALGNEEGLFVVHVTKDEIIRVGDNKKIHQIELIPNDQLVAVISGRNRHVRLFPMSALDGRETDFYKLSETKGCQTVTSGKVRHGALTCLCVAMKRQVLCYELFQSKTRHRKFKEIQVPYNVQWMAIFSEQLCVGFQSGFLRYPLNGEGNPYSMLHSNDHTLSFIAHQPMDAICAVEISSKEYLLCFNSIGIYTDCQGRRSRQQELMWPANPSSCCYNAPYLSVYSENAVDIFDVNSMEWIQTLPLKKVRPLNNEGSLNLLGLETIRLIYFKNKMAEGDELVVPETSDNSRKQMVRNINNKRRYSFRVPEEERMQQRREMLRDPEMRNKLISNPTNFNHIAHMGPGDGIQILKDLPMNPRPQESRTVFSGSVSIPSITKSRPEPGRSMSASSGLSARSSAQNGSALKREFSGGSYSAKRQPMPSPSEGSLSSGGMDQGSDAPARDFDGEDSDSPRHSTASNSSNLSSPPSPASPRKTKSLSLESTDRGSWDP
For test [15] the target is unchanged. To be noted: at 10 µM.
For test [16], the target named is Ribosomal protein S6 kinase alpha-5 (Homo sapiens) (UniProt O75582). To be noted: at 1 µM.
Sequence of Ribosomal protein S6 kinase alpha-5 (Homo sapiens) (O75582 whole entry, looked up): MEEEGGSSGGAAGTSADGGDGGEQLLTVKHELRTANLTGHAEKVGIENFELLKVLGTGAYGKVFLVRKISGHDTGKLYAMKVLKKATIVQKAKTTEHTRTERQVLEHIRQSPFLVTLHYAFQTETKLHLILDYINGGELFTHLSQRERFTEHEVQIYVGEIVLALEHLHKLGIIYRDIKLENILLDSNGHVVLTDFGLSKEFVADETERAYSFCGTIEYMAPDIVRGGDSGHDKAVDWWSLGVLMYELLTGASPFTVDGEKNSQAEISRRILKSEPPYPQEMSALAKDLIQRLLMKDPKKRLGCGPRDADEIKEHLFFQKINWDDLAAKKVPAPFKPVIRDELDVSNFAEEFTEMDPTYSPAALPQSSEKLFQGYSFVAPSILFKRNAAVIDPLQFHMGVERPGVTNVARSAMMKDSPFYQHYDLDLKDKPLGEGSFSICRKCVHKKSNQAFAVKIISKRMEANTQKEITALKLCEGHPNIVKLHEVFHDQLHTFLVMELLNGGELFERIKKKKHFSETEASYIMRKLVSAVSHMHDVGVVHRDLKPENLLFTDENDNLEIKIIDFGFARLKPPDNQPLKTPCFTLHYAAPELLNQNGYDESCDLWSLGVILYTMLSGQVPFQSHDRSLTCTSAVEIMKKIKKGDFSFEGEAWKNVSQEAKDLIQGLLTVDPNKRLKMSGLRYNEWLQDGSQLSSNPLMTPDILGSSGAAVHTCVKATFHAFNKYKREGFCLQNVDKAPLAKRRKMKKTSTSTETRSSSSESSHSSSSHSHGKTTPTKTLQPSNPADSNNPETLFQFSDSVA
For test [17] the target is unchanged. The settings on record: at 10 µM.
Test [18] has as its target Myosin light chain kinase, smooth muscle (Homo sapiens) (UniProt Q15746). The settings on record: at 1 µM.
Test [19] deals with T2, Serine/threonine-protein kinase 3 (Homo sapiens) (UniProt Q13188).
T2 sequence (whole entry): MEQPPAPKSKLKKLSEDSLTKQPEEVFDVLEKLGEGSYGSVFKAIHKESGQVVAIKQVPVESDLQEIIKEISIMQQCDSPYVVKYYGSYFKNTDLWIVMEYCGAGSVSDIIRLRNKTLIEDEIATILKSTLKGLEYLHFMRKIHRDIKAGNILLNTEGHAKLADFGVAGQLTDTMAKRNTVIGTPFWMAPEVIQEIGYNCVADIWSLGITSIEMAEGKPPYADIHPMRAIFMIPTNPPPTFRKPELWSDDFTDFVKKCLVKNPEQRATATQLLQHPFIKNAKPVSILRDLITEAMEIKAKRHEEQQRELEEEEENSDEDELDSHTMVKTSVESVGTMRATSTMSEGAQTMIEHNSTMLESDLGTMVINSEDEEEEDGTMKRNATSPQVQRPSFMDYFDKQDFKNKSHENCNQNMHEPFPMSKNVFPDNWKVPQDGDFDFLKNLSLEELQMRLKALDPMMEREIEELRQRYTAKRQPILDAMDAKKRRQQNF
To be noted: at 1 µM.

Test [20] deals with T2, Serine/threonine-protein kinase 3 (Homo sapiens). To be noted: at 10 µM.

Turning to `CC(C)[C@H](CO)Nc1nc(Nc2cccc(Cl)c2)c2ncn(C(C)C)c2n1`, the residual activity in test [1] was found to be 46%; in test [2] it was 10%; in [3], 1%; in [4] it was 98%; in [5], 88%; in [6] it was 95%. Besides, the residual activity came out at 62% in test [7]; 73% in test [8]; 17% in [9]; 63% in test [10]; 30% in test [11]; 58% in test [12]. The residual activity in test [13] came out at 20%.
Take `CCc1nc(-c2ccc(OC)cc2)[nH]c1-c1ccncc1`: the residual activity came to 115% in test [14]; 114% in test [15]; 108% in test [16]; 112% in test [17]; 123% in test [8]; 103% in test [9]. Further, in test [11], the residual activity was determined as 111%.
With `COC(=O)[C@@]1(O)C[C@H]2O[C@]1(C)n1c3ccccc3c3c4c(c5c6ccccc6n2c5c31)C(=O)NC4`, the residual activity was found to be 1% in test [18]; 2% in test [1]; 1% in test [2]; 0% in test [3]; 71% in test [14]; 23% in test [15]. For the same compound, the residual activity was 33% in [4]; 5% in test [5]; 5% in [16]; 0% in test [17]; -1% in test [6]; 0% in test [7]. Also, the residual activity was 11% in [8]; 2% in test [9]; 5% in test [10]; 1% in [11]; 2% in test [19]; 1% in test [20]. Besides, the figures for the residual activity in test [12] and in test [13] were 14% and 0%, respectively.
On to `COc1cc2ncnc(Nc3ccc(OCc4ccccc4)cc3)c2cc1OC`, for which the residual activity amounted to 84% in test [18]; 90% in [1]; 81% in test [2]; 56% in test [3]; 121% in test [14]; 117% in [15]. In addition, the residual activity in test [4] came out at 95%; in test [5], 95%; in [6] it was 99%; in test [7], 101%; in [8], 122%; in test [9], 89%. Moreover, the residual activity in test [10] came out at 95%; in test [11] it was 104%; in [19] it was 111%; in test [20], 81%; in test [12] it was 70%; in test [13], 90%.
For `O=[N+]([O-])/C=C/c1ccc2c(c1)OCO2`, the residual activity turned out to be 89% in test [18]; 82% in test [1]; 100% in test [2]; 111% in [3]; 106% in test [14]; 100% in [15]. In addition, the residual activity in test [4] amounted to 83%; in [5] it was 89%; in [16], 125%; in [17], 110%; in [6] it was 90%; in [7], 101%. Moreover, the residual activity in test [8] came out at 120%; in [9] it was 93%; in test [10], 101%; in test [19], 104%; in test [20] it was 91%; in [12] it was 77%. In addition, the residual activity in test [13] was 75%.
For the compound `COc1ccc2c(c1)/C(=C/c1cnc[nH]1)C(=O)N2`, the residual activity in test [2] amounted to 25%; in test [3], 4%; in test [14] it was 129%; in [15], 100%; in [6], 63%; in test [7], 19%. Moreover, the residual activity in test [19] worked out at 16%; in [20] it was 3%.
Consider `C[S+]([O-])c1ccc(-c2nc(-c3ccc(F)cc3)c(-c3ccncc3)[nH]2)cc1` (centres undefined), for which the residual activity in [18] is 118%; in test [1], 89%; in test [2] it was 101%; in [14], 106%; in test [15], 119%; in [4], 113%. Moreover, the residual activity was 110% in test [5]; 97% in test [16]; 98% in [17]; 102% in test [6]; 81% in [7]; 102% in [8]. Besides, the residual activity in test [9] amounted to 101%; in [10], 111%; in test [11], 109%; in [19] it was 104%; in test [20], 93%; in test [12] it was 115%. In [13], the residual activity came out at 102%.
On to `O=C1Nc2ccc3ncsc3c2/C1=C/c1c[nH]cn1`, for which the residual activity in test [18] amounted to 25%; in [1] it was 11%; in test [2], 9%; in [3], 2%; in test [14] it was 104%; in [15], 90%. Moreover, the residual activity is 75% in [4]; 49% in test [5]; 43% in [16]; 7% in test [17]; 20% in [6]; 6% in test [7]. The residual activity amounted to 98% in test [8]; 68% in [9]; 1% in test [10]; 3% in test [11]; 2% in test [19]; 1% in test [20]. In addition, the residual activity in [12] was 3%; in test [13], 0%.
